Measured values as given in PubChem BioAssay AID651635 (National Center for Advancing Translational Sciences (NCATS), 2012).
Among all 400,000 compounds or so, about 1,900 (0.47%) were called active. Not shown: some 14% with an inconclusive outcome. Calls come from the whole dose curve; as a rule, active = well fitted cell-killing curve with a large enough effect; inconclusive = small, poorly fitted or top-dose-only effect, or effect the other way; inactive = no such curve, though single readings can be large or run the other way. The entries come from a sample that favours actives as a whole. Where a call stands in place of a potency, no number is given.
Potency is the fitted concentration of half-maximal effect.

Assay: Viability Counterscreen for Primary qHTS for Inhibitors of ATXN expression; note: nearly all actives have a fitted effect of over 40% in size
Details: S2 cells (HEK-293 line with an ATXN2-luciferase reporter) viability, CellTiter-Fluor protease fluorescence, 24 h; series mostly up to 56.7 µM
With Cc1nnc(N2CCC(C(=O)Nc3ccc(F)cc3)CC2)c2nn(-c3ccc(Cl)cc3)c(C)c12 the Potency was 20 µM (active). In the case of COc1ccc(NC(=O)C2(C)Cc3c(-c4cccc(NC(C)=O)c4)ccnc3O2)cc1OC (stereo unspecified), the Potency is reported as “inactive”. For COc1ccc(-n2c(CNC(=O)c3cc(C(F)(F)F)ccc3Cl)nnc2SC)cc1, the Potency was “inactive”. With Cc1cc(C)cc(CN2CCc3nnc(C(NS(C)(=O)=O)C(C)C)n3CC2)c1 (stereo unspecified) the Potency was “inactive”. For CCS(=O)(=O)c1ncc(N(Cc2ccc(F)cc2)Cc2ccco2)c(C(=O)Nc2cc(C)ccc2C)n1, the Potency was “inactive”. In the case of CCOC(=O)[C@]12CCC=C1N(Cc1ccco1)C(=O)[C@H](CC(=O)NCc1cccc(C(F)(F)F)c1)C2, the Potency is reported as “inactive”. In the case of Cc1cccc(CS(=O)(=O)c2ncc(Cl)c(C(=O)Nc3ccc(F)cc3)n2)c1, the Potency is reported as 31.6 µM (active). In the case of CC(=O)Nc1cncc(-c2ccccc2CO)n1, the Potency is reported as “inactive”. In the case of COCCSc1nnc(NC(=O)CCS(=O)(=O)Cc2ccccc2)s1, the Potency is reported as “inactive”. For CCS(=O)(=O)Nc1cc(C(=O)N2C[C@@H](C)O[C@@H](C)C2)c2c(c1)nc(-c1ccccc1)n2C, the Potency was “inactive”. For Cc1c(C(=O)Nc2ccccn2)oc2ccc(Br)cc12, the Potency was “inactive”. In the case of CCc1ccc2c(c1)NC(=O)C2(C)Cc1ccc(OC(F)(F)F)cc1 (stereo unspecified), the Potency is reported as 20 µM (active). With COCCCNC(=S)N(Cc1ccccc1)Cc1ccc(F)cc1 the Potency was “inactive”. For COc1ccc(CS(=O)/C(Cl)=C(/Cl)C(=O)Nc2ccc(OC)nc2)cc1 (stereo unspecified), the Potency was 1.89 µM (active). In the case of COc1cc(OC)cc(C(=O)Nc2ccc3nc(Nc4cccc(C(F)(F)F)c4)cc(C)c3c2)c1, the Potency is reported as “inactive”. In the case of COc1ccc2nc(-c3ccccn3)ccc2c1, the Potency is reported as “inactive”. With C=CC[C@@H](CC(=O)N[C@H](CO)Cc1ccccc1)C(=O)N[C@H](C)COC(=O)[C@@H](CC=C)Cc1ccc(F)cc1 the Potency was “inactive”. For CCCCN1CC(c2nc3ccccc3n2CCCCOc2ccc(C)cc2C)CC1=O (stereo unspecified), the Potency was 25.1 µM (active). For CCCS(=O)(=O)NCc1c(C)ncc2c1CCN(C(=O)c1ccc(F)c(F)c1)C2, the Potency was “inactive”. For C=CC[C@H](CC(=O)OC(C)(C)C)C(=O)OC[C@H]1CCCN1C(=O)[C@H](CC=C)CC(=O)N(CCO)Cc1ccccc1, the Potency was “inactive”. For COc1ccc(NC(=O)C/C(C)=N/NC(=O)c2cnccn2)cc1Cl, the Potency was “inactive”. For CCOc1ccc(NC(=O)CSc2nc3ccccc3c(=O)n2Cc2cccs2)cc1, the Potency was “inactive”. In the case of FC(F)(F)c1cccc(-c2cn[nH]c2C2CCCN(Cc3cccn3-c3ccccn3)C2)c1 (stereo unspecified), the Potency is reported as “inactive”. For CCCCc1c(-c2ccc(Br)cc2)ncn1CCc1ccccc1OC, the Potency was 15.8 µM (active). In the case of COC(=O)c1nc(NC(=O)c2ccccc2)n[nH]1, the Potency is reported as “inactive”. With COc1ccc(CN(C)CCn2cc(C(=O)N3CCSCC3)nn2)cc1C the Potency was “inactive”. In the case of CCC(=O)Nc1ccc(Nc2nc(Cl)nc(Nc3ccc(NC(=O)CC)cc3)n2)cc1, the Potency is reported as “inactive”. In the case of CN(C)C(=O)[C@@H]1C[C@@H](Sc2nc3ccccc3[nH]2)CN1Cc1ccc(Cl)cc1, the Potency is reported as “inactive”. For CCOc1ccc(NC(=O)CSc2nncn2C)cc1, the Potency was “inactive”. For Cc1nnc(C(=O)NC(C)(C)c2nc(C(=O)NCc3ccc(F)cc3)c(O)c(=O)n2C)o1, the Potency was “inactive”. In the case of CCOc1ccc(-n2nc3ccc(NC(=O)c4ccc(OC)c(Cl)c4)cc3n2)cc1, the Potency is reported as “inactive”. For CC1Cc2[nH][nH]c(=O)c2C(C2CCCC2)O1 (stereo unspecified), the Potency was “inactive”. In the case of COc1cc(=O)n2c(c1C(=O)NC(C)c1ccco1)CCN(C(=O)c1cn3ccc(C)cc3n1)CC2 (stereo unspecified), the Potency is reported as “inactive”. For COCCCN1CCC(NC(=O)c2cc(Cl)c(N)c3c2OCC3)CC1, the Potency was “inactive”. With CC(C(=O)O)c1ccc(C2CCCCC2)c2ccccc12 (stereo unspecified) the Potency was “inactive”. For Cc1ccc(F)cc1S(=O)(=O)N1CCC(c2nc3ccccc3s2)CC1, the Potency was “inactive”. In the case of CCOC(=O)/C(=C\c1ccc([N+](=O)[O-])cc1)C(=O)c1cc(C(C)=O)c(Nc2ccccc2)s1, the Potency is reported as 31.6 µM (active). For COc1cccc(NC(=O)c2ccc3c(SCC(=O)O)c4c(nc3c2)CCCC4)c1, the Potency was “inactive”. In the case of Cc1ccc2nc(NC(=O)c3nc(SCc4ccccc4F)ncc3Cl)sc2c1, the Potency is reported as “inactive”. In the case of C=CC[C@@H](CC(=O)N[C@@H](CO)Cc1ccccc1)C(=O)NCCOC(=O)[C@@H](CC=C)CC(=O)OC(C)(C)C, the Potency is reported as “inactive”. With CC(C)(C)OC(=O)N1CCN(C(=O)c2[nH]c(C(F)(F)F)nc2-c2ccccc2)CC1 the Potency was “inactive”. For COc1ccccc1C(=O)N[C@@H]1c2ccccc2C2(CCN(C(=O)c3csnn3)CC2)[C@H]1OC, the Potency was “inactive”. With COCc1c(C(=O)NC2CCCCC2)cnn1-c1nccc(-c2ccccc2OC)n1 the Potency was “inactive”. With Cc1ccc(/C=N/NC(=O)C2=NNC(c3ccccc3)(c3ccccc3)C2)c(O)c1 the Potency was “inactive”. With O=C(c1ccccc1)N1CCN(C(=O)c2cc3nc(-c4ccccc4)cc(C(F)(F)F)n3n2)CC1 the Potency was “inactive”. With COc1ccc(-c2nc3nc(C)cc(C)n3c2Nc2c(C)cccc2C)cc1 the Potency was 28.2 µM (active).
